Most compounds without a hit are left out; they make up all but 1.1% or so of the library.
HTR5A ag: HTR5A agonists in luminescence cell assay, primary screen, counter-screen for OPRM1-OPRD1 heterodimer agonist project, full-deck HTS. cell-based. activation, % at 9.3 µM. actives 0.61% (n = 340,000); in the data active = activation mostly above about 9.5%, no sharp cut-off; inactive = mostly below about 7.6%
OPRM1-OPRD1 ag: agonists of OPRM1-OPRD1 heterodimerization, primary screen, cell-based, luminescence. cells. activation, % at 9.3 µM. actives 0.3% (n = 340,000)
Target sequence (P35372 whole entry, looked up): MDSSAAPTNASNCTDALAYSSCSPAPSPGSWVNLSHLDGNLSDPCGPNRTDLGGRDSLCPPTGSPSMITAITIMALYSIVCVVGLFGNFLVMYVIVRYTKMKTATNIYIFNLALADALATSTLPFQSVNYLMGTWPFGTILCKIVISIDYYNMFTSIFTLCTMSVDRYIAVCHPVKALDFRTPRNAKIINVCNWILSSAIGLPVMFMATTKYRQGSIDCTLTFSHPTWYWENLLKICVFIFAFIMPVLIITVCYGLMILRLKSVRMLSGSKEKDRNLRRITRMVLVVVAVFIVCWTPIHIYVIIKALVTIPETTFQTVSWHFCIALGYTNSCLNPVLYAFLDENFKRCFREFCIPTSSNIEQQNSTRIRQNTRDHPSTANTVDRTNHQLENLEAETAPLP
Target sequence (P41143 whole entry, looked up): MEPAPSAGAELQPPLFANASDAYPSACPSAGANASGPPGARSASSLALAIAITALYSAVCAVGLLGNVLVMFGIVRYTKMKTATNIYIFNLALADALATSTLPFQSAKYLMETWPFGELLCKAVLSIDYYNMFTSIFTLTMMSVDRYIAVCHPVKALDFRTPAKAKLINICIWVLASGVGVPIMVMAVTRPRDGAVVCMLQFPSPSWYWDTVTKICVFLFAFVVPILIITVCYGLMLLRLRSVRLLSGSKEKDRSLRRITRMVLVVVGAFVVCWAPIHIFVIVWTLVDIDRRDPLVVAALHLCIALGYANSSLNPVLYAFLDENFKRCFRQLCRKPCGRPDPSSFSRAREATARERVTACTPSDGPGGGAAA
HTR5A inv ag: HTR5A inverse agonists in luminescence cell assay, primary screen, counter-screen for OPRM1-OPRD1 heterodimer inverse agonist project, full-deck HTS. actives 0.083% (n = 340,000). AID 504634, 2011. inhibition, % at 9.3 µM. HTR5A cell line, inverse agonism. 5-hydroxytryptamine receptor 5A (Homo sapiens), P47898; in the data active = inhibition mostly above about 23%, no sharp cut-off; inactive = mostly below about 18%
A1 inh: caspase 3/7 activation in MEF A1-2A-BIM cells, primary screen, A1 inhibitor project, cell-based, luminescence, HTS; Caspase-Glo 3/7 luminescence, 3 h; percent of clofoctol response, vehicle zero; actives 0.066% (n = 330,000); caspase activation, % (test concentration not listed);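 active = over half of replicate activation scores above 10%, or exactly half above 10 with the replicate mean above 10; inconclusive = replicate mean below 10 yet half the replicates above 10; inactive = over half of replicates below 10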
MOR-DOR inv ag: inverse agonists of MOR-DOR heterodimerization, primary screen, cell-based, luminescence. inhibition, % at 9.3 µM. cell-based MOR-DOR heterodimer luminescence, inverse agonism. actives 0.21% (n = 340,000). Mu-type opioid receptor (Homo sapiens) + Delta-type opioid receptor (Homo sapiens), …; in the data active = inhibition above about 22%, passing the limit was not always enough
OPRM1-D1 ag cf: agonists of MOR-DOR heterodimerization, confirmation, cell-based, luminescence. activation, % at 9.3 µM. cells, luminescence complementation. actives 45% (n = 830). shares compounds with OPRM1-OPRD1 ag. AID 504904, 2011
HTR5A ag counter: HTR5A agonists in cells, counter-screen for OPRM1-OPRD1 heterodimer agonist project, cell-based, luminescence. AID 504905, 2011. shares compounds with OPRM1-OPRD1 ag. HTR5A agonist counterscreen. actives 8% (n = 830). activation, % at 9.3 µM; in the data active = activation above about 17%
Large screens that a line does not name were inactive (follow-up assays come after a bar, where shown). Rule as the data show it, unless noted: active = activation above about 18%; inactive = the rest.

Cc1cc2sc(NC(=O)c3ccco3)nc2cc1Cl	none
CCOc1cccc(C2c3c(oc4ccccc4c3=O)C(=O)N2c2ccccn2)c1 (centres undefined)	none (no result: HTR5A ag, OPRM1-OPRD1 ag, HTR5A inv ag, MOR-DOR inv ag)
N#C/C(=C(/O)COC(=O)COc1cccc(Br)c1)c1nc2ccccc2[nH]1	OPRM1-OPRD1 ag 26.1 | OPRM1-D1 ag cf inactive | HTR5A ag counter inactive
COCCCNC(=O)C(=O)NCCCOC(C)C	none
Cc1ccc(-c2cc(C(=O)Nc3ccncc3)c3ccccc3n2)cc1	OPRM1-OPRD1 ag 28.4 | OPRM1-D1 ag cf inactive | HTR5A ag counter inactive
COc1ccc(NS(=O)(=O)c2ccc(O)c(NC(=O)c3cc4c(C)nn(-c5ccc(F)cc5)c4s3)c2)cc1	OPRM1-OPRD1 ag 20 | OPRM1-D1 ag cf 51 | HTR5A ag counter inactive
COc1ccccc1CN(Cc1nc2ccccc2c(=O)[nH]1)S(=O)(=O)c1ccc2ccccc2c1	OPRM1-OPRD1 ag 20 | OPRM1-D1 ag cf inactive | HTR5A ag counter inactive
CCOC(=O)COc1ccc(S(=O)(=O)N2CCN(c3ccccc3)CC2)cc1	none
CN(C)C(CNC(=O)c1oc2ccccc2c1CSc1ncn[nH]1)c1ccco1 (centres undefined)	OPRM1-OPRD1 ag 21.2 | OPRM1-D1 ag cf 30.3 | HTR5A ag counter inactive
CC1=Nc2cc(C(=O)NCCN3CCOCC3)ccc2Sc2c(C)ccc(C)c21	none
Cc1ccccc1C(=O)c1cccn1CC(=O)NCc1ccccc1	none
COc1ccc(NC(=O)c2cc(-c3ccco3)nc3ccccc23)cc1	OPRM1-OPRD1 ag 50.0 | OPRM1-D1 ag cf 22.0 | HTR5A ag counter 20.0
COc1ccc(CCNC(=O)COC(=O)c2cncc(Br)c2)cc1OC	none
Cc1ccc(N2CCN(c3ccc(NCc4nc5ccccc5n4C)cc3)CC2)cc1	OPRM1-OPRD1 ag 283 | OPRM1-D1 ag cf 46 | HTR5A ag counter 30
COc1ccc(C(CNC(=O)c2cccc(NS(=O)(=O)c3ccc(Br)cc3)c2)N(C)C)cc1 (centres undefined)	OPRM1-OPRD1 ag 74 | OPRM1-D1 ag cf inactive | HTR5A ag counter inactive
CN(C)C(CNC(=O)Cc1cccc(C(F)(F)F)c1)c1ccco1 (centres undefined)	OPRM1-OPRD1 ag 63 | OPRM1-D1 ag cf 22 | HTR5A ag counter inactive
COc1ccc(OC)c(/C=C/c2nc3ccccc3[nH]c2=O)c1	OPRM1-OPRD1 ag 20.7 | OPRM1-D1 ag cf inactive | HTR5A ag counter inactive
O=C(N/N=C1\CCCc2ccccc21)c1ccccc1Cl	none
O=C(NC(=S)Nc1ccc2[nH]c(=O)[nH]c2c1)c1cccc(F)c1	none
COc1ccc(NC(C)=O)cc1S(=O)(=O)Nc1ccc2c(c1)OCCO2	none
CC1CCN(CC(=O)N2CCCc3c2c(=O)oc2ccc(OCc4ccccc4)cc32)CC1	HTR5A ag 13, OPRM1-OPRD1 ag 27 | OPRM1-D1 ag cf 32 | HTR5A ag counter inactive
CCN(CC)c1ccc(/C=C/c2cc(-c3ccccc3)c3ccccc3n2)cc1	none
CC(C)N=C(NC#N)SCC(=O)NC(C)(C)C	none
C/C(=N\NC(=O)c1cccc(S(=O)(=O)Nc2cccc(Cl)c2)c1)c1cccs1	OPRM1-OPRD1 ag 20 | OPRM1-D1 ag cf inactive | HTR5A ag counter inactive
COc1ccc(NC(=O)CCN2C(=O)C3CC=CCC3C2=O)cc1S(=O)(=O)N1CCCCC1 (centres undefined)	none (no result: A1 inh)
Cc1cc(/C=C2\SC(=Nc3ccc(F)cc3)NC2=O)c(C)n1-c1ccc(S(N)(=O)=O)cc1	OPRM1-OPRD1 ag 125 | OPRM1-D1 ag cf 24 | HTR5A ag counter inactive
CN(C)C(CNC(=O)Cc1cccc(C(F)(F)F)c1)c1ccccc1 (centres undefined)	OPRM1-OPRD1 ag 249 | OPRM1-D1 ag cf 252 | HTR5A ag counter inactive
O=C(Nc1ccccn1)c1cc2cc([N+](=O)[O-])ccc2s1	OPRM1-OPRD1 ag 61 | OPRM1-D1 ag cf 31 | HTR5A ag counter inactive
O=C1c2cccnc2C(=O)N1CO	none
COC(=O)C1=C(C)N(CCCC(=O)O)C(=O)NC1c1ccccc1OS(=O)(=O)c1ccc([N+](=O)[O-])cc1 (centres undefined)	OPRM1-OPRD1 ag 51.4 | OPRM1-D1 ag cf 46.3 | HTR5A ag counter inactive
CC(=O)CSc1ccc(-c2nc3cc(C)c(C)cc3[nH]2)cn1	OPRM1-OPRD1 ag 47 | OPRM1-D1 ag cf 32 | HTR5A ag counter inactive
CN(C)/C=C/C(=O)c1ccc(OCCN(C)c2ccccn2)cc1	OPRM1-OPRD1 ag 20 | OPRM1-D1 ag cf inactive | HTR5A ag counter inactive
Cc1ccc(S(=O)(=O)Nc2cccc(C(=O)NCC(c3ccco3)N(C)C)c2)cc1F (centres undefined)	none
CN1CCN(c2ccc(NC(=O)c3ccc(-c4cccc([N+](=O)[O-])c4)o3)cc2)CC1	OPRM1-OPRD1 ag 99.7 | OPRM1-D1 ag cf 93.3 | HTR5A ag counter inactive
Cc1ccc(S(=O)(=O)Nc2cccc(C(=O)NCC(c3ccccc3)N(C)C)c2)cc1F (centres undefined)	OPRM1-OPRD1 ag 51 | OPRM1-D1 ag cf inactive | HTR5A ag counter inactive
O=C(CCCC1=NS(=O)(=O)c2ccccc2N1)N1CCN(c2ccc([N+](=O)[O-])cc2)CC1	none
O=C(Nc1ccncc1)c1cc(-c2cccc(Br)c2)nc2ccccc12	HTR5A ag 25.6, OPRM1-OPRD1 ag 51.6 | OPRM1-D1 ag cf inactive | HTR5A ag counter inactive
CC(OC(=O)c1n[nH]c2ccccc12)C(=O)Nc1ccccc1[N+](=O)[O-] (centres undefined)	OPRM1-OPRD1 ag 32.1 | OPRM1-D1 ag cf inactive | HTR5A ag counter inactive
Cn1cc(CN2CCC(n3nccc3NC(=O)CCCc3ccccc3)CC2)cn1	none
O=C(Oc1ccc2c(c1)OCO2)c1cc2c(s1)CCC2	OPRM1-OPRD1 ag 22.5 | OPRM1-D1 ag cf inactive | HTR5A ag counter inactive
O=C(Cc1ccccc1)c1c[nH]c(C(=O)O)c1	none
CN(C)C(CNC(=O)C1CCN(S(=O)(=O)c2cccc(C(F)(F)F)c2)CC1)c1ccccc1 (centres undefined)	OPRM1-OPRD1 ag 22 | OPRM1-D1 ag cf 140 | HTR5A ag counter inactive
O=C(COc1ncnc2ccc(Br)cc12)N1CCOCC1	none
CN1CCc2c(sc(NC(=O)Cc3ccccc3)c2C(N)=O)C1	none
NC(=O)c1ccc(NC(=O)COC(=O)CCC2CCCCC2)cc1	none

Screens (PubChem BioAssay)
